Shiga inhibitor = blocks Shiga toxin action in Vero cells | inhibition, % at 38.7 µM | Vero cells, Shiga toxin protein synthesis inhibition reporter | AID 2315 | 9.2% of 290,000 active; in the data active = inhibition mostly above about 28%, no sharp cut-off; inactive = mostly below about 43%; note: 0% is about no effect
Pf growth 48h = inhibits P. falciparum growth in the first generation, 48 h; P. falciparum luciferase growth in erythrocytes, 48 h; Potency, µM (highest dose often 28.7 µM), for the others: at the highest dose activity change, negative = inhibition, usual class: inhibitors; 5.9% of 310,000 active; note: potency is the fitted concentration of half-maximal effect; % is set by controls: 0 for no effect and ±100 for the full control effect
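Firefly luciferase activity from engineered P. falciparum reports growth; inhibitors lower the luminescent signal. Cultures contained 2% hematocrit erythrocytes at 0.1% final parasitemia.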
SARS PLpro yeast = inhibitors of SARS-CoV papain-like protease in yeast. S. cerevisiae expressing SARS-CoV PLpro, growth rescue. Potency, µM (titrated, usually from 32.9 µM), for inactives: at the highest dose activity, positive = growth rescue, hits mostly activators. 0.19% of 330,000 active. AID 485353; calls by dose curve; note: potency is the fitted concentration of half-maximal effect; 0% is about no effect; nearly all actives have a fitted effect of over 55% in size
Pf growth 96h = P. falciparum growth inhibition at 96 hours; Potency, µM (highest dose often 28.7 µM), for inactives: at the top dose activity change, negative = inhibition, hits mostly inhibitors; 6.9% of 320,000 active; P. falciparum luciferase reporter growth, 96 h; note: potency is the fitted concentration of half-maximal effect; % is set by controls: 0 for no effect and ±100 for the full control effect
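Two parasite generations (96 h, 37 C, 5% CO2) of compound exposure in infected erythrocytes (0.05% parasitemia, 2% hematocrit). Luciferase-reporter P. falciparum; decreased luminescence indicates inhibited growth, aimed at apicoplast-acting delayed death.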
CHX counter = counter-screen for Shiga toxin inhibitors: cycloheximide protein synthesis inhibition; cell reporter, cycloheximide protein synthesis inhibition counterscreen; 12% of 300,000 active; max response, %; AID 2314; in the data active = max response mostly above about 13%, no sharp cut-off; inactive = mostly below about 14%; note: read at 38.3 µM for the half of the compounds with a filed dose; 0% is about no effect
AMA1-RON2 inh = disrupts binding of P. falciparum AMA1 to RON2; AlphaScreen AMA1-biotinylated RON2 peptide binding; Potency, µM (titrated, usually from 58.2 µM), for inactives: top-dose activity change, negative = inhibition, hits mostly inhibitors; 0.2% of 360,000 active; AID 720542;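 note: potency is the fitted concentration of half-maximal effect; 0% = vehicle wells and -100% = peptide control; nearly all actives have a fitted effect of over 45% in size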
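AMA1 (3D7) with his tag at 25 nM final met compounds first, then biotinylated RON2 peptide at 25 nM; detection used donor plus acceptor beads, 10 µg/mL apiece, read by AlphaScreen after 30 min at room temperature.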
Starred values were filed as active, the others as inactive; i = inactive; ? = inconclusive; nt = not tested or not shown; [ ] = remark or other dose. The list is not random: actives were taken first. Their share in the collection is about 19%. Unless noted, calls come from the whole dose curve; as a rule, active = well fitted curve in the direction sought with a large enough effect; inconclusive = small, poorly fitted or top-dose-only effect, or another doubt; inactive = no such curve, though single readings can be large; an effect the other way counts as inactive or inconclusive.

SMILES | Shiga inhibitor | Pf growth 48h | SARS PLpro yeast | Pf growth 96h | CHX counter | AMA1-RON2 inh
O=C(c1sccc1Br)N1CCN(Cc2ccc3c(c2)OCO3)CC1 | 6 | 1% | 1% | 16% | 11 | 2%
CCCCOCCCNC(=O)C[C@@H]1C[C@@]2(C(=O)OC)CCCCC=C2N(Cc2ccc(Cl)cc2Cl)C1=O | nt | nt | nt | nt | nt | 10%
COCC(=O)Nc1nnc(-c2ccc(C(C)(C)C)cc2)s1 | 91* | 13% | -4% | 16% | 52* | 25%
Cc1ccc(SCCN2CCC(O)CCC2=O)cc1 (stereo not drawn) | 11 | 27% | 3% | 42% | 19 | 8%
CCCN1CCc2c(sc(NC(=O)c3ccc(S(=O)(=O)N4CCN(C(=O)OCC)CC4)cc3)c2C(N)=O)C1 | -14 | 10µM* | 0% | ? | -3 | -8%
COc1ccc(NC(=O)C2CCN(S(=O)(=O)c3ccc4c(c3)CC(C)N4C(C)=O)CC2)cc1OC (stereo not drawn) | -7 | -16% | -2% | 18% | -2 | -4%
O=c1[nH]c(=S)[nH]c2c1C(c1ccc(Cl)cc1)OC(CCc1ccccc1)C2 (stereo not drawn) | nt | nt | nt | nt | nt | 94%
C=C1SC(=Nc2ccccc2Cl)N(C(=O)c2sc3ccccc3c2Cl)C12CCCCC2 | 43 | 5.9µM* | -1% | ? | 25* | nt
COc1ccc(OC)c(NC(=O)CSc2nnc(CNC(=O)COc3ccc(Cl)cc3)o2)c1 | -14 | ? | -7% | ? | 7 | -22%
COc1ccc(NC(=O)c2ccccc2NC(=O)c2ccccc2C(=O)O)c(OC)c1 | 53* | ? | 1% | 49% | 11* | -10%
CCCS(=O)(=O)N1CCCC(c2nc(-c3cccc(OC)c3)no2)C1 (stereo not drawn) | 45 | 29% | -3% | -2% | 18* | -6%
O=C(CN1CCN(Cc2ccccc2Cl)C1=O)NCCCN1CCOCC1 | -3 | 2% | -1% | 20% | -3 | 0%
COc1ccc(Oc2nc(-c3ccncc3)nc3ccccc23)cc1 | -1 | ? | 0% | ? | 9 | 10%
CC(C)NC(=S)N/N=C1\CCCCc2ccccc21 | -11 | ? | ? | ? | -8 | 43%
CCN(CC)S(=O)(=O)c1ccc(N2CCN(C)CC2)c(NC(=O)COc2ccc(F)cc2Cl)c1 | nt | 10µM* | 7% | ? | nt | ?
COc1ccc(CN2C(=O)C(Cc3ccccc3)Nc3ncnc(N4CCN(c5ccccc5)CC4)c32)cc1 (stereo not drawn) | nt | 2.6µM* | -1% | 6.6µM* | nt | -15%
O=C(CSc1ncnc2sc3c(c12)CCCC3)c1ccccc1 | 15 | 4% | -4% | 2% | 1 | 18%
Cc1ccc2nc(-c3ccncc3)cc(-c3ccccc3)c2c1 | -11 | 10µM* | -15% | 9.3µM* | -2 | -6%
O=C(CC1CCCC1)N1CCN(S(=O)(=O)c2c(F)cccc2F)CC1 | nt | nt | nt | nt | nt | 0%
Cc1cc(C(=O)N2CCN(S(C)(=O)=O)CC2)sc1-c1ccccc1 | -15 | 4% | -2% | -20% | -2 | -5%
O=C(NCC1CC1)c1onc(CSc2ccncc2)c1C(=O)NCC1CC1 | -5 | -8% | -1% | -14% | -3 | -4%
Cc1ccc(-c2csc(NC(=O)CN3C(=O)CCC3=O)n2)cc1 | 17 | ? | 0% | 0% | 14 | -3%
CC[n+]1c(/C=C(\C)Nc2ccccc2)sc2ccccc21 | -13 | 5.2µM* | -15% | -18% | -1 | -18%
CCOc1ccccc1CNC(=O)c1ccc(NC(=O)C2=CSCCO2)cc1 | 28 | -20% | 1% | ? | 18* | -4%
Cc1ccc(C(=O)CC(SCC(=O)O)c2ccc([N+](=O)[O-])cc2)cc1 (stereo not drawn) | 18 | -14% | 0% | -14% | 8 | 0%
SMILES | Shiga inhibitor | Pf growth 48h | SARS PLpro yeast | Pf growth 96h | CHX counter | AMA1-RON2 inh
O=C(COc1ccc(-c2ccccc2)cc1)N1CCN(C(=O)c2cccs2)CC1 | 40* | 4% | -1% | 10% | 15* | -8%
O=C(CSc1nc2ccccc2c(=O)n1CCCN1CCOCC1)NC12CC3CC(CC(C3)C1)C2 | -16 | 10µM* | 0% | ? | -6 | -2%
O=C(/C=C/c1ccccc1)N(c1ccccn1)C1CCCCC1 | 1 | -14% | -8% | -20% | 9 | -3%
COc1ccccc1CNC(=O)CSc1nn2c(=O)c(C(C)(C)C)nnc2s1 | 13 | 2.9µM* | 13% | ? | -6 | 77%
O=C1NC(=O)C(=Cc2cccc(OCCOc3ccccc3)c2)C(=O)N1 | 65* | 200% | -1% | 2% | 44* | 4%
Cc1cc([N+](=O)[O-])nn1CC(=O)NCc1ccc(Cl)cc1 | 14 | -8% | -5% | -18% | -1 | 0%
CC(OC(=O)c1ccccn1)C(=O)Nc1nc(-c2ccc(F)c(F)c2)cs1 (stereo not drawn) | nt | nt | -11% | nt | nt | 30%
CC(=O)N1N=C(c2ccccc2)CC1c1ccccc1[N+](=O)[O-] (stereo not drawn) | -6 | ? | 18% | -9% | 14 | -3%
Cc1ccc(NC(=O)Nc2cccnc2)cc1Cl | 63* | ? | -2% | ? | 37* | 7%
O=C(Oc1cccccc1=O)c1ccccc1 | 6 | ? | 3% | 15µM* | -1 | 9%
CCC(C)c1ccc(Nc2ncccc2C#N)cc1 (stereo not drawn) | 69* | 231% | 4% | 396% | 38* | 93%
CCOc1cc2[nH]c(=S)n(CCC(=O)N3CCc4ccccc4C3)c(=O)c2cc1OCC | -7 | ? | 1% | 9.3µM* | -3 | -1%
N#Cc1nc(COc2ccccc2)oc1NCCCn1ccnc1 | 33* | ? | 1% | ? | 27* | -23%
COc1ccc(OCCSc2nc(C)nc3ccccc23)cc1 | 31 | ? | -4% | -17% | 43* | ?
CC(C)CCc1noc(CN2CCN(CC(=O)NC(C)C)CC2)n1 | 6 | -2% | -1% | -2% | -2 | 0%
Cc1cnccc1CNC(=O)CC1C(=O)NCCN1CC(C)(C)C (stereo not drawn) | -1 | ? | 1% | 219% | -2 | -3%
O=C(Nc1ccc(Oc2c(F)c(F)c(F)c(F)c2F)cc1)OC1CCN2Cc3ccccc3N=C12 (stereo not drawn) | 30 | ? | -1% | 2.6µM* | -1 | 0%
c1ccc(CN2CCC(Nc3nc(-c4cccs4)nc4ccccc34)CC2)cc1 | 2 | 5.2µM* | -3% | 5.2µM* | -4 | -23%
O=C(CCC(=O)c1cccs1)c1cccs1 | 34* | i | -1% | i | 40* | 5%
CC1(C(=O)NS(=O)(=O)c2ccc(F)cc2F)CCN1C(=O)CC1CCCCC1 (stereo not drawn) | nt | nt | nt | nt | nt | 15%
N/C(=N\N=C\c1ccc(O)c(O)c1)c1nonc1N | 67* | 133% | -2% | 122% | 43* | 35%
